Among the data in PubChem BioAssay AID686964 (The Scripps Research Institute Molecular Screening Center, 2013) are inhibition values, retold here.

Each structure is given as a SMILES string. The whole screen tested about 370,000 compounds, of which about 1,100 (0.3%) were called active. This is one part of a sample in which actives are shown more often than they occur. Values without a mark were called inactive. Rule as the data show it: active = inhibition above about 13%; inactive = the rest.

The test deals with Methyl-CpG-binding domain protein 2 (Homo sapiens) (UniProt Q9UBB5). Briefly: MBD2-DBD methyl-oligonucleotide interaction blockers – biochemical, TR-FRET, DNA-binding domain, human, primary screen (AID 686964). The following applies: MBD2 binding to methylated oligonucleotide, at 4.4 µM, active compounds read high. In general terms: In TR-FRET formats the signal depends on donor and acceptor labels being close together.
Methyl-CpG-binding domain protein 2 (Homo sapiens), sequence (Q9UBB5 whole entry, looked up, the tested form may be a part): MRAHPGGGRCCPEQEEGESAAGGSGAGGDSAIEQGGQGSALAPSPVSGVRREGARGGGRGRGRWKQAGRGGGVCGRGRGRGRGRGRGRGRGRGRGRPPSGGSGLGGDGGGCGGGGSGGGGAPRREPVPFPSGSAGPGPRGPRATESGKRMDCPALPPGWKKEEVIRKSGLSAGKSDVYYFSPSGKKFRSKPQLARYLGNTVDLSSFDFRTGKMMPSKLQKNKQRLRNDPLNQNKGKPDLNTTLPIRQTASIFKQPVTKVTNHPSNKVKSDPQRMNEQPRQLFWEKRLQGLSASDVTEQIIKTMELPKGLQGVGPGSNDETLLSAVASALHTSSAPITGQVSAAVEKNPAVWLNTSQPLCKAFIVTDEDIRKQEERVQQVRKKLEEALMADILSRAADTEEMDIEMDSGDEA
With `COC(=O)c1cc2c(c3c4ccccc4n(S(=O)(=O)c4cccc(C)c4)c13)C(=O)N(Cc1ccccc1)C2`, the inhibition is 0.83%.
Under `CCOc1ccc(S(=O)(=O)N2CCC(c3ccccc3)CC2)cc1C(=O)O` stands 22.6% (active); under `COC(CNC(=O)[C@H](Cc1ccccc1)NC1(C(=O)NC2CCCCC2)CCCCC1)OC`, 6.86%; under `C=C(C)C#CC(Cc1ccccc1)NCC1CC1` (centres undefined), -0.24%.
The value for `O=C(CSc1nncn1-c1cccnc1)N1CCOCC1` was 2.16%; that for `COC(=O)c1ccc(SCc2ccccc2)nc1` was -4.53%; that for `CCc1ccccc1NC(=O)CN(c1ccc(OC)cc1OC)S(=O)(=O)c1ccccc1[N+](=O)[O-]` was 2.54%.
As to `COC(=O)Cc1ccc(OC2(C)CCN(Cc3ccc4c(c3)OCCO4)C2)cc1` (centres undefined), the inhibition is 5.04%.
The value for `Cc1ccc(C(=O)NNC(=O)c2ccncc2)cc1S(=O)(=O)N1CCCCC1` was -3.54%.
The value for `Nc1ccccc1C(=O)NC1CCCCNC1=O` (centres undefined) was 16.1% (active).
The value for `COC(=O)C[C@H]1CC[C@H]2[C@H](COc3ccc(NC(=O)C4CC4)cc3C(=O)N2C)O1` was -4.11%; that for `c1ccc2cc3c(NCCN4CCOCC4)ccnc3cc2c1` was 15.3% (active); that for `COCCN1CCN(C(=O)c2cc(COc3ccc(F)cc3Cl)on2)CC1` was 2.22%.
Take `COc1ccc(-n2cc(-c3ccccc3)c3c(=S)nc[nH]c32)cc1`: the inhibition was 14% (active).
Under `CC(=O)c1ccccc1NC(=O)CC1(CC(=O)O)CCCCC1` stands -1.55%.
The value for `CCCCNC(=O)C[C@H]1C(=O)N(Cc2ccc(OC)cc2)C2=CCCC[C@@]21C(=O)OCC` was -1.99%; that for `Cc1nc(CNc2ncnc3ccc(-c4ccc5c(c4)OCO5)cc23)cs1` was -2.98%; that for `O=S(=O)(c1ccc(Br)cc1)n1ccc2ccccc21` was -0.04%.
The value for `COc1ccc2c(c1)c(=Cc1ccc(N(C)C)cc1)c1cc(-c3ccccc3)[n+](C)n12` was 29.6% (active); that for `O=S(=O)(c1ccccc1)N1CCC(c2ccccc2)CC1` was 0.43%; that for `COC(=O)c1cccc(NS(C)(=O)=O)c1` was -3.55%.
Turning to `CC(OC(=O)CCC(=O)c1ccccc1)C(=O)Nc1ccc(F)cc1` (centres undefined), the inhibition is -0.7%.
Under `COC(=O)c1ccc2nc(-c3cccc(Br)c3)c(Cc3ccc(OC)cc3C)n2c1` stands 14.9% (active); under `O=S(=O)(NCC1CCCO1)c1cnc(Cl)c(Cl)c1` (centres undefined), 4.2%; under `COC(=O)[C@]12C[C@H](CC(=O)NCc3ccccc3)C(=O)N(CCc3ccc(OC)c(OC)c3)C1=C[C@H](C(C)(C)C)O[C@@H]2C`, 1.88%.
The value for `Cc1nc(S(=O)(=O)c2ccc(Br)cc2)nc2c1CCC2` was 1.36%; that for `Cc1cc(OCc2cc(C(=O)NCc3cc(C(C)C)no3)no2)cc(C)c1Cl` was 4.94%; that for `CCC12CN3CC(CC)(CN(C1)C31C(=O)N(C)c3ccc(C)cc31)C2=O` (centres undefined) was -7.87%.
Regarding `CCN1CCN(C(=O)N(Cc2ccc(Cl)cc2)S(=O)(=O)c2ccc(C)cc2)CC1`, the inhibition was 2.19%.
The value for `COc1cccc2c1C(=O)c1c(O)c3c(c(O)c1C2=O)CC(O)(C(C)=NNC(=O)c1ccc(Cl)c(Cl)c1)CC3OC1CC(N)C(O)C(C)O1` (centres undefined) was 111% (active).
Consider `CCOC(=O)C(=O)N(Cc1ccccc1)c1ccccc1C(=O)Nc1cc(OC)ccc1OC`, for which the inhibition is 1%.
On to `CS(=O)(=O)N(C(=O)NC(=O)NC1CCS(=O)(=O)C1)C1CCCCC1` (centres undefined), for which the inhibition was 0.13%.
Under `CC(C)(C)NC(=O)C(c1cccnc1)N(C(=O)c1cnco1)c1ccc(C(C)(C)C)cc1` (centres undefined) stands 2.09%.
Under `COC(=O)[C@]1(C#N)CC(=O)N(CC2CCCCC2)[C@@H]1c1ccccc1` stands -3.31%; under `CCOc1ccc(Oc2c(Cl)cnn(-c3ccc(C)cc3)c2=O)cc1`, 3.14%; under `c1coc(CCNc2ncnc3ccc(-c4ccc5c(c4)OCO5)cc23)c1`, -2.55%.
On to `COCCNC(=O)Nc1ccc2nc(-c3ccco3)c(-c3ccco3)nc2c1`, for which the inhibition was 53.7% (active).
In the case of `O=C(CCCCCN1C(=O)C2C3C=CC(C3)C2C1=O)Nc1ccccn1` (centres undefined), the inhibition was -4.13%.
Under `COC(=O)[C@]12C[C@H](CC(=O)NCc3ccc(OC)c(OC)c3)C(=O)N(Cc3ccccc3)C1=C[C@H](C(C)C)O[C@@H]2C1CC1` stands -2.93%.
With `CCC(CC)C(C(=O)NC1CCCC1)N1CCN(c2cc(C)nc3ccccc23)CC1` (centres undefined), the inhibition is -3.59%.
Under `CCCCOCCCNC(=O)C[C@H]1C[C@@]2(C(=O)OC)C(=C[C@H](C(C)(C)C)O[C@@H]2C)N(CCc2ccc(OC)c(OC)c2)C1=O` stands 2.62%; under `CCOC(=O)C1CCCN(C(=O)c2ccc(N(C)C)cc2)CC1` (centres undefined), 7.99%.
The value for `COc1cc(/C=C/C(=O)n2cnc3ccccc32)cc(OC)c1OC` was -1.66%; that for `COc1ccccc1C(=O)NNC(=O)CCN1C(=O)/C(=C\c2ccccc2)SC1=S` was 13.2% (active); that for `Cc1ccc(N(C(=O)c2snc(C(N)=O)c2N)C(C(=O)NCC2CCCO2)c2c[nH]c3ccccc23)cc1` (centres undefined) was 0.5%.
With `COCCNC(=S)c1ccc(OC)cc1`, the inhibition is 0.26%.
Under `CCC[C@H]1C(=O)CC[C@@]23CCCN2C(=O)CCC[C@@H]13` stands -0.46%; under `C=CCn1c(=S)[nH]c2scc(-c3ccco3)c2c1=O`, 21.2% (active); under `CCCCCCCCN1C(=O)[C@@H](CC(=O)N2CCN(C(=O)OCC)CC2)C[C@@]2(C(=O)OC)C1=C[C@H](C1CCCC1)O[C@@H]2C`, -0.47%.
The value for `O=S1(=O)c2c(cccc2N2CCSCC2)Oc2ccccc2CN1Cc1cn(Cc2ccc(F)cc2)nn1` was -0.08%; that for `Cc1ccc(O)c(NC(=O)c2cc(-c3ccco3)on2)c1` was -2.88%.
With `O=C(Nc1cc(F)cc(F)c1)OC1CCC12CCC(c1ccccc1)CC2` (centres undefined), the inhibition was 0.3%.
The value for `C=CC1=C(C(=O)O)N2C(=O)[C@@H](NC(=O)/C(=N\OCC(=O)O)c3csc(N)n3)[C@H]2SC1` was 52.4% (active); that for `Cc1cccc(CN2CCN(C3CN(Cc4ccccc4)S(=O)(=O)C3)CC2)c1` (centres undefined) was 1.18%.
For the molecule `COC(=O)c1cccc(NC(=O)c2cccc(N3C(=O)CCC3=O)c2)c1`, the inhibition was 13.4% (active).
The value for `COc1cccc(/C=C2\CC3(OC(C)=O)CCCN2C3)c1` (centres undefined) was 1.18%; that for `O=C(NS(=O)(=O)c1cccs1)[C@H]1O[C@@H](n2ccc(=O)[nH]c2=O)[C@H](O)[C@@H]1O` was 3.05%.
Under `CCCn1c(SCC(=O)Nc2c(C)cccc2C)nnc1C(C)C` stands 6.66%.
Under `COc1ccc(COC[C@H](CC(C)C)N2CCN(C(=O)c3cccc(C(F)(F)F)c3)CCC2=O)cc1` stands 13.4% (active).
As to `O=C(NCc1ccc(Cl)cc1)C1CCCN(c2nc3ccccc3o2)C1` (centres undefined), the inhibition is -3.29%.
Under `CCn1c2ccccc2c2cc(NC(=O)CSc3nnc(-c4ccccc4)n3-c3ccc(C)cc3)ccc21` stands 1.63%.
The value for `COc1ccccc1C(=O)NC1CCCCN(C(C)C)C1=O` (centres undefined) was 6.15%.
Consider `COc1ccc(C2Nc3ccccc3C(=O)N2Cc2cccs2)cc1COc1c(C)cccc1C` (centres undefined), for which the inhibition is -1.94%.
Under `CCOC(=O)CNC(=O)/C=C/c1c(Cl)cccc1Cl` stands -5.98%; under `CC(=O)c1ccc(OCC(=O)N(C)C2CCS(=O)(=O)C2)cc1` (centres undefined), 1.21%; under `COc1ccc(Cn2cc(COC(=O)N(C)Cc3ccccc3)nn2)cc1`, 1.89%.
Under `Cc1ccc(S(=O)(=O)N(CCc2ccccc2)c2ccc3c(c2)C2CC3CCN2C(=O)OCc2ccccc2)cc1` (centres undefined) stands -6.75%; under `COc1ccc(Cl)cc1NC(=O)CCS(=O)(=O)c1ccc(Br)cc1`, 26.3% (active).
Under `COC(=O)C(=Nc1ccccc1)/C(C(=O)C(=O)N(C)c1ccccc1)=C(\O)c1ccc(Cl)cc1` stands -5.32%; under `COc1ccc(NS(=O)(=O)c2cc3c(cc2C)N(C(C)=O)CCO3)cc1`, -5.65%.
Turning to `O=C(O)CCn1c(O)c(C=C2N=c3ccccc3=N2)sc1=S`, the inhibition is -4.63%.
For the molecule `Nc1ccn([C@@H]2O[C@H](C(=O)N[C@H]3CCCCNC3=O)[C@@H](O)[C@H]2O)c(=O)n1`, the inhibition was -2.88%.
Under `Cc1nn(-c2ncc(C(F)(F)F)cc2Cl)c(=O)n1-c1ccccc1` stands 3.32%; under `O=C(Nc1cc(Cl)cc(Cl)c1)OCCN1CCCC12CCC(c1ccccc1)CC2` (centres undefined), -4.82%; under `Cc1ccccc1NC(=O)c1ccc(COc2ccc3c(C)cc(=O)oc3c2)cc1`, 5.18%.
The value for `CC(C)C(=O)N1CCC2(CC1)Oc1ccc(F)cc1C(=O)C21CC(c2ccccc2)=NO1` (centres undefined) was -4.91%.
The value for `O=c1ccc2c(-c3ccccc3S(=O)(=O)O)c3ccc(O)c(O)c3oc-2c1O` was 97.2% (active); that for `O=C1/C(=C\c2ccc([N+](=O)[O-])cc2)CS(=O)(=O)C/C1=C/c1ccc([N+](=O)[O-])cc1` was -5.61%.
`Cc1ccc(Cn2cc(COC(=O)N(C)Cc3ccccc3)nn2)cc1`: the inhibition was 3.5%.
The value for `COCCNC(=S)N(C)[C@H]1C[C@H]2c3[nH]c4ccccc4c3CCN2C[C@H]1[C@H](C)O` was -2.52%; that for `Cc1ccccc1NC(=O)CN1C(=O)N/C(=C\c2cccn2-c2cccc(C(=O)O)c2)C1=O` was 20.6% (active); that for `O=C(NCc1cccs1)C1CCN(S(=O)(=O)c2ccccc2[N+](=O)[O-])CC1` was 0.44%.
For the molecule `C=CCN(C(=O)[C@@H](CCCC)[C@@H](O)c1ccc(Cl)cc1)c1ccccc1`, the inhibition was 15.9% (active).
Under `CCc1c(-c2ccc(F)cc2)ncn1Cc1cccc(-c2ccccc2)c1` stands 1.61%.

As a reminder, the inhibition is the change of the read-out against control, counted positive when it falls.
